For 35 molecules, Potency results are on record in PubChem BioAssay (NCATS).

Assay [1] concerns the target Single-stranded DNA cytosine deaminase (Homo sapiens) (UniProt Q9GZX7). As to the kind of experiment: Validation qHTS assay for inhibitors of Activation Induced Cytidine Deaminase (AID): AID signal (AID 1347429). Summed up:
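Compounds (up to 114 uM final) are tested against AID plus UDG using DJC20/DJC23 FRET substrate. Reactions incubate 4 hr at room temperature, receive NaOH for 30 min, and are read at Ex 540/Em 590 nm.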

A short description of assay [2]: Primary qHTS for inhibitors of La Crosse Virus (LACV) - induced cell death in SH-SY5Y cells (AID 1508616).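 Note: top concentration of the series differs between compounds; higher means more rescue of cells from virus-induced death.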 The essentials:
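Screening measures cell viability in LACV-infected SH-SY5Y cultures. Compound was added before virus (0.01 MOI), and ATP was detected by luminescence 6 days later.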

In assay [3] the target is Calcium and integrin-binding protein 1 (Homo sapiens) (UniProt Q99828). As to the kind of experiment: Validation qHTS for Identification of Calcium Integrin Binding protein 1 (CIB1) Competitor (AID 1508618). Summed up: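 CIB1-GST (1 uM final) in 5 mM HEPES pH 7.4, 125 mM NaCl, 5 mM CaCl2, 0.01% Tween20 was preincubated 15 min at room temperature with compound (up to 114 uM), then FITC-alphaIIb peptide (100 nM) added for 15 min; fluorescence polarization read.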

A short description of assay [4]: Primary qHTS for small molecule stabilizers of the endoplasmic reticulum resident proteome: Secreted ER Calcium Modulated Protein (SERCaMP) assay (AID 1508630). Summed up:
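The SH-SY5Y reporter protocol was run at 3 concentrations up to 38.3 uM (primary) or 11 concentrations (follow-up): 16 h compound, 100 nM thapsigargin for 4 h, then extracellular luciferase luminescence.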

For the next assay, the target named is Papain (Carica papaya) (UniProt P00784). As to the kind of experiment: Primary qHTS assay for inhibitors of the protease papain (AID 1645873).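 Note: papain turnover of Z-FR-AMC read as the AMC fluorescence gain over 10 min.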 Note: potency is the fitted concentration of half-maximal effect.

Unmarked numbers belong to inactive results. Records with an inconclusive call do not appear. The source made the active and inactive calls. Calls come from the whole dose curve; as a rule, active = well fitted curve in the direction sought with a large enough effect; inconclusive = small, poorly fitted or top-dose-only effect, or another doubt; inactive = no such curve, though single readings can be large; an effect the other way counts as inactive or inconclusive.

Sequence of Papain (Carica papaya) (P00784 whole entry, looked up): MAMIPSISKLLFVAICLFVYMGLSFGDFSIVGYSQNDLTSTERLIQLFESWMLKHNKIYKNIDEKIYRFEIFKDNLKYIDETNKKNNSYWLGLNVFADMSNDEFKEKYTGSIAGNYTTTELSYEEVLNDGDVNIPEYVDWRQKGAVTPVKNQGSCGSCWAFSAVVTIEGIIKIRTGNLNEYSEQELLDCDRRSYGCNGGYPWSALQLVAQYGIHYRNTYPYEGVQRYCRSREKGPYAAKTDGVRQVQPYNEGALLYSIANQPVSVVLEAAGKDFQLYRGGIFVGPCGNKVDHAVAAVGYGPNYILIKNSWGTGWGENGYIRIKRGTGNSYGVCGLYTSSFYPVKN
Sequence of Calcium and integrin-binding protein 1 (Homo sapiens) (Q99828 whole entry, looked up): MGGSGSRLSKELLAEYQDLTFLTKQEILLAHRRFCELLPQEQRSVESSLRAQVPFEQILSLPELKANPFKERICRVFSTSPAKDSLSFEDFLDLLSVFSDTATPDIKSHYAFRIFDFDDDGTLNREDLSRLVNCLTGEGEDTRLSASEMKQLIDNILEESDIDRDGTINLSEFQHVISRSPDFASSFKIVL
Sequence of Single-stranded DNA cytosine deaminase (Homo sapiens) (Q9GZX7 whole entry, looked up): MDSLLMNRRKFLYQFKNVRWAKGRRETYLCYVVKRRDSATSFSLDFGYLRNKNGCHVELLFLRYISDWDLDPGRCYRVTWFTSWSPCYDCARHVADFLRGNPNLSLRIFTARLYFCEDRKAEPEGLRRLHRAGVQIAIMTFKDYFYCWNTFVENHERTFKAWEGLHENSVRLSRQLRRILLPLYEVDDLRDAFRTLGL

As for `N[C@@H](Cc1ccc(O)c(I)c1)C(=O)O`, the Potency result (in assay [1]; in assay [2]; in assay [3]; in assay [4]; with Papain (Carica papaya)) was “inactive” each time.
In the case of `CCN(CC)CCOC(=O)c1cc(Cl)c(N)cc1OC`, the Potency result (in assay [1]; in assay [2]; in assay [3]; in assay [4]; with Papain (Carica papaya)) was “inactive” in each case.
As for `c1ccc2c(c1)CCC[C@H]2Nc1nc2ccccc2[nH]1`, the Potency entry (in assay [1]; in assay [2]; in assay [3]; in assay [4]; with Papain (Carica papaya)) was “inactive” in each case.
Take `COC1(C2=NCCN2)COc2ccccc2O1` (stereo not given): the Potency entry (in assay [1]; in assay [2]; in assay [3]; in assay [4]; with Papain (Carica papaya)) was “inactive” in each case.
Take `CC(N)(C(=O)O)c1ccc(C(=O)O)cc1` (stereo not given): the Potency entry (in assay [1]; in assay [2]; in assay [3]; in assay [4]; with Papain (Carica papaya)) was “inactive” throughout.
As for `N=C(N)SCCN`, the Potency result (in assay [1]; in assay [2]; in assay [3]; in assay [4]; in the assay with Papain (Carica papaya)) was “inactive” throughout.
Turning to `O=[N+]([O-])c1cccc2cn[nH]c12`, the Potency result (in assay [1]; in assay [2]; in assay [3]; in assay [4]; in the assay with Papain (Carica papaya)) was “inactive” throughout.
Consider `CCCCCCC(=O)OC1CC(C)(C)NC(C)(C)C1`, for which the Potency result (in assay [1]; in assay [2]; in assay [3]; in assay [4]; in the assay with Papain (Carica papaya)) was “inactive” each time.
With `NC(N)=[N+]1CCc2ccccc2C1`, the Potency entry (in assay [1]; in assay [2]; in assay [3]; in assay [4]; with Papain (Carica papaya)) was “inactive” in each case.
In the case of `NCCCCN=C(N)N`, the Potency result (in assay [1]; in assay [2]; in assay [3]; in assay [4]; with Papain (Carica papaya)) was “inactive” each time.
With `Oc1cc2c(cc1O)C(c1ccccc1)CNCC2` (stereo not given), the Potency result (in assay [1]; in assay [2]; in assay [3]; in assay [4]; with Papain (Carica papaya)) was “inactive” each time.
With `CCCn1c(=O)c(C)cn2nc(N)nc12`, the Potency entry in assay [1], in assay [2], in assay [3] and in assay [4] was “inactive” each time. In addition, the Potency with Papain (Carica papaya) was 28.2 µM (active).
As to `CCN1C(=O)C=CC1=O`, the Potency entry (in assay [1]; in assay [2]; in assay [3]; in assay [4]; with Papain (Carica papaya)) was “inactive” each time.
In the case of `COC(=O)C(N)Cc1ccc(Cl)cc1` (stereo not given), the Potency entry (in assay [1]; in assay [2]; in assay [3]; in assay [4]; with Papain (Carica papaya)) was “inactive” in each case.
`Cc1cccc(C)c1OCC(N)C(C)C` (stereo not given): the Potency result (in assay [1]; in assay [2]; in assay [3]; in assay [4]; in the assay with Papain (Carica papaya)) was “inactive” in each case.
For the molecule `COc1ccccc1N1CCN(CCCCNC(=O)c2ccc3ccccc3c2)CC1`, the Potency result (in assay [1]; in assay [2]; in assay [3]; in assay [4]; with Papain (Carica papaya)) was “inactive” throughout.
Take `N=C(N)SCCc1cnc[nH]1`: the Potency entry (in assay [1]; in assay [2]; in assay [3]; in assay [4]; with Papain (Carica papaya)) was “inactive” throughout.
In the case of `CC(O)C(O)[C@H]1CNc2nc(N)[nH]c(=O)c2N1` (stereo not given in full), the Potency result in assay [1], in assay [2], in assay [3] and in assay [4] was “inactive” throughout. Moreover, the Potency with Papain (Carica papaya) was 25.1 µM (active).
Regarding `CC(N)=O`, the Potency result (in assay [1]; in assay [2]; in assay [3]; in assay [4]; in the assay with Papain (Carica papaya)) was “inactive” in each case.
As to `CCCCCCCCCCC(C)(C)C(=O)Nc1c(OC)cc(OC)cc1OC`, the Potency result (in assay [1]; in assay [2]; in assay [3]; in assay [4]; with Papain (Carica papaya)) was “inactive” throughout.
As for `CSC(N)=NCCC[C@H](N)C(=O)O`, the Potency entry (in assay [1]; in assay [2]; in assay [3]; in assay [4]; with Papain (Carica papaya)) was “inactive” each time.
Take `O=C(O)C1=CCCNC1`: the Potency result (in assay [1]; in assay [2]; in assay [3]; in assay [4]; with Papain (Carica papaya)) was “inactive” in each case.
For `COC(=O)C1=C(C)NC(C)=C([N+](=O)[O-])C1c1ccccc1C(F)(F)F` (stereo not given), the Potency entry (in assay [1]; in assay [2]; in assay [3]; in assay [4]; in the assay with Papain (Carica papaya)) was “inactive” throughout.
As for `Clc1nccc2c1ccc1ccccc12`, the Potency entry (in assay [1]; in assay [2]; in assay [3]; in assay [4]; with Papain (Carica papaya)) was “inactive” in each case.
`COc1cc(N)c(Cl)cc1C(=O)OCCN1CCCCC1`: the Potency entry (in assay [1]; in assay [2]; in assay [3]; in assay [4]; with Papain (Carica papaya)) was “inactive” throughout.
On to `CNC(=O)c1cc2c(cn1)[nH]c1ccccc12`, for which the Potency entry in assay [1], in assay [2], in assay [3] and in assay [4] was “inactive” throughout. Besides, the Potency in the assay with Papain (Carica papaya) was 25.1 µM (active).
In the case of `CC(C)(C)c1cc(/C=C(\C#N)C(N)=S)cc(C(C)(C)C)c1O`, the Potency result (in assay [1]; in assay [2]; in assay [3]; in assay [4]; in the assay with Papain (Carica papaya)) was “inactive” in each case.
As for `CCCc1c(-c2ccc(O)cc2)nn(-c2ccc(O)cc2)c1-c1ccc(O)cc1`, the Potency result (in assay [1]; in assay [2]; in assay [3]; in assay [4]; with Papain (Carica papaya)) was “inactive” in each case.
For the molecule `CC(C)(C)NCC(O)COc1cccc2[nH]c(=O)[nH]c12` (stereo not given), the Potency result (in assay [1]; in assay [2]; in assay [3]; in assay [4]; in the assay with Papain (Carica papaya)) was “inactive” each time.
Regarding `CNCCNS(=O)(=O)c1cccc2cnccc12`, the Potency entry (in assay [1]; in assay [2]; in assay [3]; in assay [4]; in the assay with Papain (Carica papaya)) was “inactive” in each case.
In the case of `CNCCc1cnc(CCC(c2ccccc2)c2ccccc2)[nH]1`, the Potency result (in assay [1]; in assay [2]; in assay [3]; in assay [4]; with Papain (Carica papaya)) was “inactive” each time.
For the molecule `C=CCN1CCc2cc(O)c(O)cc2C(c2ccccc2)C1` (stereo not given), the Potency entry (in assay [1]; in assay [2]; in assay [3]; in assay [4]; with Papain (Carica papaya)) was “inactive” throughout.
For `CC(C)(C)c1ccc(/C=C/C(=O)Nc2ccc3c(c2)OCCO3)cc1`, the Potency result (in assay [1]; in assay [2]; in assay [3]; in assay [4]; with Papain (Carica papaya)) was “inactive” throughout.
`CC(C)C[C@H](NC(=O)[C@H](O)[C@H](N)Cc1ccccc1)C(=O)O`: the Potency result (in assay [1]; in assay [2]; in assay [3]; in assay [4]; with Papain (Carica papaya)) was “inactive” each time.
`Nc1ncnc2c1ncn2C1CCCC1`: the Potency result (in assay [1]; in assay [2]; in assay [3]; in assay [4]; with Papain (Carica papaya)) was “inactive” each time.
